Source: PubChem BioAssay (National Center for Advancing Translational Sciences (NCATS))
The list is not random: actives were taken first. Their share in the collection is about 4.2%.
12-LOX inh = blocks human arachidonate 12S-lipoxygenase | P18054 | purified 12hLO, xylenol orange hydroperoxide absorbance | Potency, µM (top dose mostly 108 µM), hits mostly inhibitors | hit rate 1.1% among 580,000 | AID 1671190
Target sequence (P18054 whole entry, looked up): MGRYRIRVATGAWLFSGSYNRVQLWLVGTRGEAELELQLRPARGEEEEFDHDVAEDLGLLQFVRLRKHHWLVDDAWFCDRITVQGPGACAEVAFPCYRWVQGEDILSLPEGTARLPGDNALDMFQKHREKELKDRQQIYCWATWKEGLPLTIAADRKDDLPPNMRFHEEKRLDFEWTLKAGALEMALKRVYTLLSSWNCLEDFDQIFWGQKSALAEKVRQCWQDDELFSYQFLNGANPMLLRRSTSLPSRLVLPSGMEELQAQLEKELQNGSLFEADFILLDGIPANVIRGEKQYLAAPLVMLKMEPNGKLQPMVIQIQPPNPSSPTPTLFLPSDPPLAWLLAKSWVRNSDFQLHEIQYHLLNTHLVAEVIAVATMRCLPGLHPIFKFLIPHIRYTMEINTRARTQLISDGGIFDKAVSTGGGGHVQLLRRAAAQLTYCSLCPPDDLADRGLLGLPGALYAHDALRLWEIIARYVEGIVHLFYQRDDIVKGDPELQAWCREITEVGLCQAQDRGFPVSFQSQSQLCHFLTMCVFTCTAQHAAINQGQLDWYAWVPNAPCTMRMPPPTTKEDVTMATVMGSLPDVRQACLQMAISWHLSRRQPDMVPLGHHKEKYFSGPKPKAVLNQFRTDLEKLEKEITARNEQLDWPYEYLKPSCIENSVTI
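Hydroperoxide product was detected by ferrous iron/xylenol orange as the 573 to 405 nm absorbance ratio. Arachidonic acid at 40 uM (final) was turned over for 30 min at room temperature by 150 nM human 12hLO, pH 7.0 Hepes buffer, after 15 min compound preincubation.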
PLK1 PBD inh = PLK1 (human) polo-box domain binding inhibition; P53350; hit rate 2.8% among 360,000; Plk1 PBD binding of FITC phosphopeptide, fluorescence polarization; Potency, µM, hits mostly inhibitors; note: series mostly up to about 57 µM; nearly all actives have a fitted effect of over 65% in size
Sfp inh = inhibitors of Bacillus subtilis Sfp phosphopantetheinyl transferase | Potency, µM, most hits filed as inhibitors | Biochemical Sfp PPTase activity, qHTS | hit rate 3.5% among 310,000 | AID 1490;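 note: the enzyme is Sfp with the accession as filed and its product quenches rhodamine fluorescence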
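After 15 min at room temperature with compound, 15 nM Sfp received 5 uM rhodamine-CoA plus 12.5 uM BHQ-2-ybbR (50 mM Hepes pH 7.6, 10 mM MgCl2). Rate came from the fluorescence difference over 30 min, ex 525/em 598 nm.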
VDR inh = blocks the human vitamin D receptor; P11473; VDR-SRC2-3 peptide fluorescence polarization, 2 h; Potency, µM, most hits filed as inhibitors; hit rate 0.93% among 400,000; AID 504847
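The screen uses fluorescence polarization to detect compounds that interfere with recruitment of the SRC2-3 coactivator peptide to VDR; plates are read after 2 h at room temperature.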
Hits are given with their value; i = inactive; ? = inconclusive; nt = no result given; ! = not confirmed by another sample. Calls come from the whole dose curve; as a rule, active = well fitted curve in the direction sought with a large enough effect; inconclusive = small, poorly fitted or top-dose-only effect, or another doubt; inactive = no such curve, though single readings can be large; an effect the other way counts as inactive or inconclusive.

SMILES	12-LOX inh	PLK1 PBD inh	Sfp inh	VDR inh
C=CCN1C(=O)C2(OCCCO2)c2c(C)ccc(C)c21	i	i	i	i
CCN(CC)S(=O)(=O)c1cccc(-c2n[nH]c(=S)n2/N=C/c2ccc(OC)cc2)c1	?	i	79.4µM	i
Cc1ccccc1N(CC(=O)NCCSCc1ccco1)S(C)(=O)=O	i	i	20µM	i
COC(=O)c1sccc1NC(=O)c1cccc(OC)c1	i	18.9µM	i	?
N=C1SCC(=O)N1c1ccccc1Cl	i	i	i	i
N#Cc1ccc(CN2CCC3(CC(Cc4ccccc4)=NO3)C2)cc1 (stereo not given)	i	nt	nt	nt
CC(C)CC(=O)N1CCC(N2CCN(c3ccccc3)CC2)CC1	?	29.9µM	i	?
CCOC(=O)C1CCN(C(=O)c2ccc(SC)cc2OC)CC1	i	29.9µM	i	i
Nc1nc(SCC(=O)Nc2cccnc2Cl)n[nH]1	i	11.9µM	i	i
CCN1C(=NCCc2ccc(Br)cc2)N[C@@H](c2ccccc2)[C@H](C(=O)OC)[C@H]1C	44.7µM	i	i	i
CCN(CC)c1ccc(SS(=O)(=O)O)cc1	25µM!	6.7µM	45µM	79µM
CC1CCc2sc(C(=O)N/N=C/c3ccc(O)cc3)cc2C1 (stereo not given)	28µM	i	i	i
O=C(O)CN1C(=O)/C(=C\c2cc([N+](=O)[O-])ccc2OCc2ccccc2Cl)SC1=S	14µM	27µM	79µM	?
O=C1NC(=O)/C(=C/c2cccc3ccccc23)S1	i	26.7µM	i	i
O=C(O)/C=C/c1cc(Br)ccc1F	i	nt	nt	nt
CCCc1cc(=O)[nH]c(SCC(=O)N(C)CC(=O)Nc2ccccc2CC)n1	i	27µM	i	?
Cc1ccc(C2=NN(C(=O)CSc3nc4ncc(Cl)cc4[nH]3)C(c3ccco3)C2)cc1 (stereo not given)	i	i	45µM	i
CC(/C=N/NC(=O)c1cc(C(C)C)[nH]n1)=C\c1ccccc1	i	30µM	i	i
Cc1ccc(C)c(NC(=O)CSc2sc3c(O)cc(=O)[nH]c3c2C#N)c1	i	i	?	i
Cc1ccnc(NS(=O)(=O)c2ccc(NS(=O)(=O)c3ccc(Br)cc3)cc2)n1	i	i	i	i
Clc1ccccc1C1(c2ccnc(NCc3ccccc3)n2)CCNCC1	i	nt	nt	nt
O=C(Cc1ccccc1)OCC(=O)c1cccc([N+](=O)[O-])c1	i	i	nt	i
CCOC(=O)c1c(C)[nH]c(C)c1C(=O)CSc1ncnc2sc3c(c12)CCC3	i	nt	nt	nt
CN(C)S(=O)(=O)N1C(=O)c2ccccc2C1=O	i	i	13µM	i
Clc1ccc(N/N=C/c2cccc(Cl)c2Cl)cc1Cl	1µM	nt	nt	nt
SMILES	12-LOX inh	PLK1 PBD inh	Sfp inh	VDR inh
OCCOCCN1CCN(C2=Nc3ccccc3Sc3ccccc32)CC1	i	i	50µM!	i
COc1ccc(CCNC(=O)c2ccc(N(C)S(=O)(=O)c3ccccc3)cc2)cc1	i	i	i	i
CCCCCC(=O)N1C[C@H](n2cc(COC(=O)c3ccccc3)nn2)[C@@H](O)C[C@@H]1c1ccc(C)cc1	39.8µM	i	nt	nt
CCCCNC(=O)c1ccc(N)cc1	i	nt	nt	nt
CCOc1ccc(/C(CCC(=O)O)=N/NC(=S)NC(C)C)cc1	?	?	35.5µM	i
Cc1cc(C(=O)COC(=O)c2ccco2)c(C)n1Cc1cccs1	i	nt	nt	nt
Cc1cc2ncc(C(=O)NCc3ccc(F)cc3)cn2n1	i	nt	nt	nt
N#CCN(CC#N)C(=O)C1c2ccccc2Oc2ccccc21	i	24µM	i	i
CCn1c(SCC(=O)N/N=C/C=C/c2ccco2)nc2ccccc21	?	?	45µM	?
COc1cc(/C=N/Nc2ncc(C(F)(F)F)cc2Cl)cc(OC)c1O	?	i	89µM	i
CCNC(=O)C1CCCN(C(=O)Cc2cccs2)CC1 (stereo not given)	50µM	i	nt	nt
Cc1sc2nc3c(C(=O)N4CCCC4)cc(C(=O)c4ccccc4O)cn3c(=O)c2c1C	?	24µM	22µM	i
CC(C)c1ccc(C2CC(=O)Nc3cc4c(cc32)OCCO4)cc1 (stereo not given)	?	nt	nt	i
Cc1ccccc1NC(=O)N1CCC(CCN)CC1	i	nt	nt	nt
CCS(=O)(=O)N1CCC(C(=O)Oc2ccc(Br)cc2)CC1	?	i	i	i
O=C(CCc1c[nH]c2ccccc12)NCCc1c[nH]c2ccccc12	i	nt	nt	nt
COc1ccc(NC2c3ccccc3C(=O)N2Cc2ccco2)cc1OC (stereo not given)	i	i	i	i
O=C(NCCCN1CCN(CCCNC(=O)c2ccccc2F)CC1)c1ccccc1F	i	i	i	i
CCOCc1nc(C2CCCN(C(=O)c3ccccc3F)C2)no1 (stereo not given)	i	nt	nt	nt
COC(=O)c1ccc(NC(=O)c2c(Br)cnn2C)cc1	?	23.8µM	35.5µM	?
CCNc1ccccc(C(=O)/C=C/c2ccc3c(c2)OCO3)c1=O	?	24µM	45µM	?
C(#CC1CCCC1)c1ccc2c(c1)COc1c3ccccc3nn1-2	i	i	i	i
c1ccc(-c2nc(NCc3cccs3)c3ccccc3n2)cc1	i	i	i	i
O=S(=O)(/C=C/C=C/S(=O)(=O)c1ccccc1)c1ccccc1	i	2.67µM	nt	?
FC(F)(F)c1cccc(NC(=S)NNC(=S)Nc2ccc(Cl)cc2)c1	nt	nt	25µM	nt
SMILES	12-LOX inh	PLK1 PBD inh	Sfp inh	VDR inh
COC(=O)COc1ccc(C(C2C(=O)CC(C)(C)CC2=O)C2C(=O)CC(C)(C)CC2=O)cc1	i	?	56.2µM	50.1µM
COc1ccc2c(-c3ccccc3)cc(N3CCOCC3)nc2c1	1.78µM	i	?	i
Nc1c(Cl)cc2c(c1Oc1ccccc1)C(=O)c1ccccc1C2=O	i	i	i	i
CCOC(=O)c1c(C)[nH]c(CCC(=O)Nc2ccccc2C(F)(F)F)c1C	i	nt	nt	i
COc1ccccc1N1CCN(C(=O)Cn2c(=O)nc(-c3ccccc3)c3ccccc32)CC1	i	nt	nt	i
c1ccc2cc(C3=NCCN3)ncc2c1	?	nt	i	i
COCc1cn(CC(=O)c2sc(NC(=O)C(C)(C)C)nc2C)nn1	i	i	nt	nt
COc1ccc(-c2coc3c(CN4CCCCC4)c(O)c(CN4CCCCC4)c(O)c3c2=O)cc1	nt	nt	16µM	nt
CCOC(=O)c1ccc(-n2c(N)c(C(=O)NCc3ccco3)sc2=S)cc1	?	24µM	35µM	?
COc1ccc(N2CCN(CC(=O)Nc3cc(C)on3)CC2)cc1	?	i	50.1µM	i
CCOC(=O)c1sc(N)c(C(=O)Nc2ccccc2)c1C	?	9.5µM	20µM	?
O=C(Nc1ccc2nc(SCC(=O)N3CCCC3)sc2c1)c1ccccc1	i	nt	nt	i
O=C(NC(=S)Nc1cccnc1Cl)c1ccc(F)cc1	?	i	i	i
Cc1ccc(N2C(=O)CSC2=S)cc1C	i	i	i	i
O=C(Nc1ccc2nc(-c3ccco3)[nH]c2c1)c1ccco1	i	i	45µM	i
